Source: PubChem BioAssay
The source made the active and inactive calls. Unless noted, the rule behind the calls is not given here.

Legend:
[1] = resazurin metabolic signal in HepG2 cells – cell-based, resazurin fluorescence, 24 h, PK04 Diversity Set, profiling panel (AID 1172); conditions: HepG2 viability, higher = more signal
[2] = budding yeast growth changes without added modifier – OD600, strain BY4716, 24 h, basal condition, primary screen (AID 1173); conditions: S. cerevisiae BY4716 growth, OD600, 24 h; higher = more signal, called active from +8 up or from −8 down
[3] = viability profiling in MM1S myeloma cells – cell-based, resazurin fluorescence, basal, 24 h, PK04 Diversity Set, profiling panel (AID 1174); conditions: higher = more signal, called active from +8 up or from −8 down;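 note: MM1S multiple myeloma cell line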
[4] = molecular target: Dihydroorotate dehydrogenase (quinone), mitochondrial (Plasmodium falciparum (isolate 3D7)) (UniProt Q08210); experiment: inhibition of P. falciparum DHODH – biochemical, C-terminal His tag, absorbance 600 nm, primary screen (AID 1175); conditions: PfDHODH enzyme, DCIP absorbance 600 nm; higher = more signal, called active from +8 up or from −8 down;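 note: recombinant parasite enzyme with a five histidine tag at its C terminus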
[5] = inhibition of PAO1 biofilm formation – strain PAO1, LB-PBS medium, absorbance 600 nm, primary screen (AID 1176); conditions: P. aeruginosa PAO1 growth/biofilm, A600, 12 h; higher = more signal
[6] = growth modulation of vineyard yeast isolate – strain RM11-1a, OD600, basal, 24 h, primary screen (AID 1177);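 note: cultures grown under basal conditions with no added stressor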; conditions: S. cerevisiae RM11-1a growth, OD600, 24 h; higher = more signal, called active from +8 up or from −8 down
[7] = growth of efflux-deficient E. coli DRC39 – strain DRC39, OD650, 24 h, E. coli filamentation inducers, primary screen (AID 1178);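 note: growth measured as culture turbidity by optical density at 650 nm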; conditions: E. coli DRC39 acrAB, higher = more signal, called active from +8 up or from −8 down
[8] = growth of efflux-deficient E. coli DRC39 – strain DRC39, OD650, 48 h, E. coli filamentation inducers, primary screen (AID 1179);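 note: screen aims at cell division blockers that make cells filament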; conditions: E. coli DRC39 delta-acrAB growth, higher = more signal, called active from +8 up or from −8 down
[9] = viability profiling in RPMI8226 myeloma cells – cell-based, resazurin fluorescence, basal, 24 h, PK04 Diversity Set, profiling panel (AID 1180); conditions: higher = more signal;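 note: RPMI8826 multiple myeloma cell line at 5000 cells per well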
[10] = molecular target: E3 ubiquitin-protein ligase XIAP (Homo sapiens) (UniProt P98170); experiment: small molecules binding XIAP protein – biophysical, small-molecule microarray, fluorescence 635 nm, primary screen (AID 1181); conditions: higher = more signal;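 note: score merges 667 nm emission and signal to noise over triplicate slides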
[11] = system: XIP peptide (Xip251-270) binding; experiment: XIP fragment 251-270 binding compounds – biochemical, small-molecule microarray, fluorescence 635/667 nm, 0.1 µg/mL protein, primary screen (AID 1182); conditions: fluorescent protein binding, 635 nm, higher = more signal, called active from +8 up or from −8 down
[12] = system: XIP peptide (Xip251-270); experiment: compounds binding XIP fragment 251-270 – biochemical, small-molecule microarray, fluorescence 635/667 nm, 0.5 µg/mL protein, primary screen (AID 1183); conditions: fluorescence 635 nm, higher = more signal
[13] = blood-stage malaria parasite viability loss – strain 3D7, DAPI fluorescence, 100 nL, primary screen (AID 1184);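 note: parasites grown inside human red blood cells in medium with human serum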; conditions: P. falciparum 3D7 growth, 3 d, higher = more signal
[14] = molecular target: Homeobox protein Hox-A13 (Mus musculus) (UniProt Q62424); experiment: disruptors of Hoxa13 oligonucleotide interaction – biochemical, fluorescence polarization, labeled oligonucleotide, primary screen (AID 1185); conditions: Hoxa13:DNA binding, 15 min, higher = more signal, called active from +8 up or from −8 down
[15] = blockers of DNA damage checkpoint Chk1 activation – imaging, HeLa, hydroxyurea, phospho-Chk1 antibody, percent positive cells, primary screen (AID 1186); conditions: hydroxyurea-induced phospho-Chk1 immunofluorescence imaging, higher = more signal
[16] = blockers of DNA damage checkpoint Chk1 activation – imaging, HeLa, hydroxyurea, phospho-Chk1 nuclear intensity, primary screen (AID 1187); conditions: hydroxyurea-induced phospho-Chk1 immunofluorescence imaging, higher = more signal

Sequence of Homeobox protein Hox-A13 (Mus musculus) (Q62424 whole entry, looked up): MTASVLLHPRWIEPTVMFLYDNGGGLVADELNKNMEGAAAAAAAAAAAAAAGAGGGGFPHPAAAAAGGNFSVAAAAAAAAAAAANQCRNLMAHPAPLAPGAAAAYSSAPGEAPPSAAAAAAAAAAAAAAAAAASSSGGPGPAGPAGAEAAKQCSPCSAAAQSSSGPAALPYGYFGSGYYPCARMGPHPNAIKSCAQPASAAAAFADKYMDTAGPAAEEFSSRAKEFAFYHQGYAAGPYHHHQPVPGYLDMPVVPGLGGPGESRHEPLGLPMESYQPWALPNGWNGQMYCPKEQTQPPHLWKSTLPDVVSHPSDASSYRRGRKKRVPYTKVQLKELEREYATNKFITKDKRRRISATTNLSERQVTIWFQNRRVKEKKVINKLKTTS
Sequence of Dihydroorotate dehydrogenase (quinone), mitochondrial (Plasmodium falciparum (isolate 3D7)) (Q08210 whole entry, looked up): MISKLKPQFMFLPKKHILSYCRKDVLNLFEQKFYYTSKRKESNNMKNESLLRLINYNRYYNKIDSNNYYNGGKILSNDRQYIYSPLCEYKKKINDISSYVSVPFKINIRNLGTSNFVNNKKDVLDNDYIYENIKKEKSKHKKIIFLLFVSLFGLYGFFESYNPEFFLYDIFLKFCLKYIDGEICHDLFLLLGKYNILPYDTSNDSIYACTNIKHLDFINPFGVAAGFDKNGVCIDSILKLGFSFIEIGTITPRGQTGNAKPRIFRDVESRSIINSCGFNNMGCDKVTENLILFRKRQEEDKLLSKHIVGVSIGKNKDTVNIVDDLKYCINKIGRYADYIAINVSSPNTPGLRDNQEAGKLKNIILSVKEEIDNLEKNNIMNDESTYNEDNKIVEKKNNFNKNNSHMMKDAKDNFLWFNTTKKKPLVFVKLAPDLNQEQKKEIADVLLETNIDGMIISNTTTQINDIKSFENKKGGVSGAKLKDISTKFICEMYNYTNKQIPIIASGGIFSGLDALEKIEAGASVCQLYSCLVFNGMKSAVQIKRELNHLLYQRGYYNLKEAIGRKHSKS
Sequence of E3 ubiquitin-protein ligase XIAP (Homo sapiens) (P98170 whole entry, looked up, the tested form may be a part): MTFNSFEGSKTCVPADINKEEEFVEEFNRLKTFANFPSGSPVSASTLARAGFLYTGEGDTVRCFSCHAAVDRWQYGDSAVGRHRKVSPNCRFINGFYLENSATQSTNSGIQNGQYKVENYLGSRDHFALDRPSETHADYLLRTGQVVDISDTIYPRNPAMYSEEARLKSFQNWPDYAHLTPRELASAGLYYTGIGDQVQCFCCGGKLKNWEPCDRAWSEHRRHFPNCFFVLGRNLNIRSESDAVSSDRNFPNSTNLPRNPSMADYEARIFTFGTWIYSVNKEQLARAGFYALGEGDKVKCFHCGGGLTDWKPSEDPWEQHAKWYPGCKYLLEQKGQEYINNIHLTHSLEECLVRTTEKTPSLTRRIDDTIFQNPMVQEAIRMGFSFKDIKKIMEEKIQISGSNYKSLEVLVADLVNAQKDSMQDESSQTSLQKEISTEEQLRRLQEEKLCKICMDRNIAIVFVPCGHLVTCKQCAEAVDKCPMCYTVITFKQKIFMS

Row | Compound | z-score [1] | z-score [2] | z-score [3] | composite z-score [4] | z-score [5] | z-score [6] | z-score [7] | z-score [8] | z-score [9] | composite z-score [10] | composite z-score [11] | composite z-score [12] | z-score [13] | z-score [14] | z-score [15] | z-score [16]
1 | COC(=O)C1=CC(CCCO)=CC(c2ccc(CN3CCCC3)cc2)N(Cc2sc3ccccc3c2Cl)C=C1C(=O)OC (stereo not given) | 0.666 | -2.54 (inactive) | 0.691 (inactive) | -1.63 (inactive) | 0.186 (inactive) | -1.62 (inactive) | 0.735 (inactive) | 1.29 (inactive) | 0.85 | -0.0084 | 4.74 (inactive) | 0.916 | -1.95 | -1.23 (inactive) | -0.438 (inactive) | -0.402 (inactive)
2 | C#CCN(C/C=C/c1ccccc1)[C@H](CO[Si](C)(C)C(C)(C)C)c1ccccc1 | -0.355 | 0.571 (inactive) | -0.668 (inactive) | -0.26 (inactive) | 0.167 (inactive) | 0.244 (inactive) | -1.38 (inactive) | -1.59 (inactive) | -0.764 | -0.295 | 0.141 (inactive) | 0.0247 | -0.775 | -0.229 (inactive) | 0.229 (inactive) | -0.274 (inactive)
3 | COc1cc2c(cc1O)C(C1CC1)N(Cc1ccc([N+](=O)[O-])o1)CC2 (stereo not given) | -0.145 | -1.49 (inactive) | -0.0144 (inactive) | -4.24 (inactive) | 0.0898 (inactive) | -0.346 (inactive) | -0.698 (inactive) | -0.821 (inactive) | 0.211 | 0.234 | 0.402 (inactive) | 0.315 | -0.993 | -6.04 (inactive) | -0.0479 (inactive) | 0.125 (inactive)
4 | CCCCN1CC=CC23O[C@@H]4C=CCOC(=O)[C@@H]4[C@H]2C(=O)N(C(CO)C(C)C)[C@@H]3C1=O (stereo not given in full) | -0.469 | 0.303 (inactive) | -0.908 (inactive) | -0.221 (inactive) | 0.0405 (inactive) | 0.707 (inactive) | -0.781 (inactive) | -0.825 (inactive) | -0.844 | -0.22 | -0.332 (inactive) | -0.186 | -0.156 | -5.09 (inactive) | 0.216 (inactive) | 0.118 (inactive)
5 | COCCOC(=O)N1C(=O)[C@@]2(c3cc(C#CCCO)ccc31)[C@H](C(=O)N1CCc3cc(OC)c(OC)cc3C1)[C@H]1C(=O)O[C@H](c3ccccc3)[C@H](c3ccccc3)N1[C@@H]2c1ccccc1OCCO | 0.713 | 1.68 (inactive) | 0.208 (inactive) | 0.0306 (inactive) | 1.38 (inactive) | 2.69 (inactive) | 0.497 (inactive) | 0.74 (inactive) | 1.01 | -0.0945 | 0.21 (inactive) | 0.805 | -2.18 | 0.554 (inactive) | 0.0905 (inactive) | 0.534 (inactive)
6 | CC(C)c1ccc(NN2C(C(O)C(C)C)C=CC3C(=O)N(c4ccccc4)C(=O)C32)cc1 (stereo not given) | -1.65 | -0.619 (inactive) | -0.331 (inactive) | 0.974 (inactive) | 0.711 (inactive) | 1.57 (inactive) | 0.0582 (inactive) | -0.303 (inactive) | 0.0438 | 0.132 | 1.49 (inactive) | 0.778 | -0.63 | -1.26 (inactive) | -0.172 (inactive) | -0.0386 (inactive)
7 | C=C(C(=O)CC[C@@H](OC(C)=O)c1cccc(OCCO)c1)C(C)C | -1.1 | -1.03 (inactive) | -0.353 (inactive) | -0.842 (inactive) | 0.26 (inactive) | 1.11 (inactive) | -1.29 (inactive) | -1.06 (inactive) | 0.173 | 0.686 | 0.723 (inactive) | 0.436 | -1.01 | -4.41 (inactive) | -0.0088 (inactive) | 0.158 (inactive)
8 | CN1C(=O)C2C(C1=O)C1C=C(c3ccc(CO)cc3)C2C(c2cccs2)N1C (stereo not given) | -0.584 | -1.59 (inactive) | -0.446 (inactive) | -1.46 (inactive) | -2.71 (inactive) | -0.0654 (inactive) | 0.596 (inactive) | 0.346 (inactive) | 0.343 | -0.444 | 0.482 (inactive) | -0.202 | -2.32 | -6.12 (inactive) | -0.89 (inactive) | -0.76 (inactive)
9 | CCCCC(=C=CC[C@@H](O)c1cccc(OCCO)c1)C[C@@H](O)COCc1ccccc1 | 0.161 | -2.28 (inactive) | -0.164 (inactive) | -2.23 (inactive) | 0.212 (inactive) | -2.76 (inactive) | 0.812 (inactive) | 0.577 (inactive) | 0.528 | -0.0561 | -0.0344 (inactive) | 0.713 | -1.1 | -4.82 (inactive) | -0.255 (inactive) | 0.827 (inactive)
10 | O=C(NCCO)C1=C[C@H](Oc2ccccc2I)[C@@H](O)[C@H](NCc2ccc(F)cc2)C1 | -1.47 | -2.04 (inactive) | -0.206 (inactive) | -0.287 (inactive) | 0.367 (inactive) | 0.423 (inactive) | -0.802 (inactive) | -1.44 (inactive) | -0.264 | 0.181 | 0.234 (inactive) | -0.875 | -1.61 | -6.81 (inactive) | 0.079 (inactive) | -0.34 (inactive)
